Data published in the supplement of paper PMC13380429.

Test system: Vero E6 infected with SARS-CoV-2
Assay: inhibition of SARS-CoV-2 cytopathic effect; higher = more antiviral protection, active = above 15
Settings: 48 h

Measured: inhibition of SARS-CoV-2 cytopathic effect

OC[C@H]1O[C@@H](c2ccc(F)c(Cc3cc4ccccc4s3)c2)[C@H](O)[C@@H](O)[C@@H]1O [ipragliflozin-L-proline]
inactive: 1 nM 0.82% | 8.33 nM -0.16% | 100 nM 0.41% | 833.33 nM 0.42% | 10000 nM 0.4%

CC(C)(C)Nc1nc(Nc2ccc(C(N)=O)cc2)cc(N)c1C#N
inactive: 1 nM -1.51% | 8.33 nM -2.29% | 100 nM -0.39% | 833.33 nM -2.89% | 10000 nM -1.36%

Cc1cc2c(OCC(CNC(C)(C)C)OC(=O)c3ccccc3)cccc2[nH]1 (stereo not given) [bopindolol]
inactive: 1 nM -0.9% | 8.33 nM -1.91% | 100 nM -0.64% | 833.33 nM 0.54% | 10000 nM 0.29%

COc1cccc(/C=N/N=C/c2cccc(OC)c2)c1
inactive: 1 nM -0.08% | 8.33 nM 2.48% | 100 nM -2.17% | 833.33 nM -0.34% | 10000 nM 0.47%

C/C=C/C=C/C(=O)O [sorbic-acid]
inactive: 1 nM 1.14% | 8.33 nM 2.26% | 100 nM -1.43% | 833.33 nM 2.41% | 10000 nM 2.55%

COCCNC(=O)COc1ccc(OCCNC[C@H](O)COc2ccccc2)cc1
inactive: 1 nM 0.49% | 8.33 nM 1.84% | 100 nM -1.53% | 833.33 nM -1.02% | 10000 nM -6.62%

COc1ccc([C@@H]2CC(=O)c3c(O)cc(O)cc3O2)cc1O [hesperetin]
inactive: 1 nM 1.09% | 8.33 nM 3.18% | 100 nM 4.54% | 833.33 nM 0.97% | 10000 nM 0.11%

Cc1c(C(=O)Nc2ccc(N3C[C@@H](C)O[C@@H](C)C3)nc2)cccc1-c1ccc(OC(F)(F)F)cc1 [sonidegib]
inactive: 1 nM 1.64% | 8.33 nM -0.28% | 100 nM -1.14% | 833.33 nM -2.32% | 10000 nM -7.02%

CN1[C@@H]2CC[C@H]1C[C@@H](OC(=O)[C@H](CO)c1ccccc1)C2 [hyoscyamine]
inactive: 1 nM 1.06% | 8.33 nM -0.12% | 100 nM 0.93% | 833.33 nM -0.12% | 10000 nM -0.51%

COc1cc2/c(=N/c3ccc(Br)cc3F)nc[nH]c2cc1OCC1CCN(C)CC1 [vandetanib]
inactive: 1 nM -1.28% | 8.33 nM 2.63% | 100 nM -1.67% | 833.33 nM -6.04% | 10000 nM -3.93%

CN(C)c1ccc2c(c1)Sc1cc(N(C)C)ccc1N2 [leucomethylene-blue]
inactive: 1 nM 2.22% | 8.33 nM 0.11% | 100 nM 0.26% | 833.33 nM 0.69% | 10000 nM -7.13%

COc1ccc(Cl)c(Nc2nc3ccccc3nc2NS(=O)(=O)c2cccc(NC(=O)C(C)(C)N)c2)c1 [pilaralisib]
inactive: 1 nM 0.3% | 8.33 nM 0.48% | 100 nM 1.1% | 833.33 nM 0.71% | 10000 nM -1.82%

CCCNC(C)C(=O)Nc1c(C)csc1C(=O)OC (stereo not given) [articaine]
inactive: 1 nM -0.23% | 8.33 nM 0.85% | 100 nM 0.42% | 833.33 nM 4.27% | 10000 nM -2.09%

CC1(C)C(=O)N(CCN2CCC(C(=O)c3ccc(F)cc3)CC2)c2ccccc21
inactive: 1 nM -2.5% | 8.33 nM 0.34% | 100 nM -1.18% | 833.33 nM -0.38% | 10000 nM 0.46%

COc1ccc(COc2ccc(Cc3cnc(N)nc3N)cc2OC)cc1
inactive: 1 nM -0.78% | 8.33 nM -1.56% | 100 nM -0.01% | 833.33 nM 0.11% | 10000 nM 0.48%

O=c1ccc2ccc(O)c(O)c2o1 [daphnetin]
inactive: 1 nM -1.96% | 8.33 nM 2.35% | 100 nM -2.13% | 833.33 nM 4.54% | 10000 nM 2.15%

Clc1ccc(N2CCN(Cc3c[nH]c4ncccc34)CC2)cc1
inactive: 1 nM -0.1% | 8.33 nM -0.31% | 100 nM -2.94% | 833.33 nM 1.1% | 10000 nM -3.38%

COc1nccnc1NS(=O)(=O)c1ccc(N)cc1 [sulfametopyrazine]
inactive: 1 nM -1.43% | 8.33 nM 0.06% | 100 nM -1.36% | 833.33 nM -2.74% | 10000 nM -0.68%

CC1(C)CC[C@]2(C(=O)O)CC[C@]3(C)C(=CC[C@@H]4[C@@]5(C)CC[C@H](O)C(C)(C)[C@@H]5CC[C@]43C)[C@@H]2C1 [oleanolic-acid]
inactive: 1 nM -0.65% | 8.33 nM -0.09% | 100 nM 0.47% | 833.33 nM -0.94% | 10000 nM -0.53%

C#C[C@]1(O)CC[C@H]2[C@@H]3CCC4=CC(=NO)CC[C@@H]4[C@H]3CC[C@@]21CC (mixture of isomers) [norelgestromin]
inactive: 1 nM -0.39% | 8.33 nM -1.06% | 100 nM 1.68% | 833.33 nM 2.43% | 10000 nM 2.14%

N#Cc1ccc2[nH]c(O)c(-c3ccc(CN4CCOCC4)cn3)c2c1
inactive: 1 nM -0.78% | 8.33 nM -0.13% | 100 nM -0.01% | 833.33 nM 4.77% | 10000 nM 11.4%

Cc1ccc(NC(=O)C2(c3ccc4c(c3)OC(F)(F)O4)CC2)nc1-c1cccc(C(=O)O)c1 [lumacaftor]
inactive: 1 nM 2.48% | 8.33 nM 0.38% | 100 nM -1.4% | 833.33 nM -0.17% | 10000 nM 1.24%

CCCCCCOc1nsnc1C1=CCCN(C)C1 [xanomeline]
inactive: 1 nM 0.86% | 8.33 nM -0.07% | 100 nM -1.23% | 833.33 nM -1.94% | 10000 nM -0.8%

CC(=O)NC[C@H]1CN(c2ccc(N3CCN(C(=O)CO)CC3)c(F)c2)C(=O)O1 [eperezolid]
inactive: 1 nM -1.15% | 8.33 nM -0.41% | 100 nM -0.04% | 833.33 nM 0.64% | 10000 nM 0.19%

O=C(Nc1ccncc1)c1cc([N+](=O)[O-])ccc1Cl
inactive: 1 nM -0.14% | 8.33 nM 1.74% | 100 nM -1.69% | 833.33 nM -1.5% | 10000 nM 14.7%
